# Shiga toxin inh – A qHTS for Small Molecule Inhibitors of Shiga Toxin | inhibition, % at 38.7 µM | Vero cells, Shiga toxin protein synthesis inhibition reporter | 290,000 compounds, 9.2% hits; in the data active means inhibition mostly above about 28%, no sharp cut-off; inactive means mostly below about 43%; further: 0% is about no effect
# Pf growth 48h – Primary qHTS for delayed death inhibitors of the malarial parasite plastid, 48 hour incubation; P. falciparum luciferase growth in erythrocytes, 48 h; Potency, µM (titrated, usually from 28.7 µM), without a hit: at the top dose activity change, negative = inhibition, most hits filed as inhibitors; 310,000 compounds, 5.9% hits; further: potency means the concentration at half of the fitted maximal effect; on the % scale 0 is the no-effect control and ±100 the full control effect
#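 Firefly luciferase activity from engineered P. falciparum reports growth; inhibitors lower the luminescent signal. Cultures contained 2% hematocrit erythrocytes at 0.1% final parasitemia.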
# HCMV antiviral – qHTS Assay for inhibitors of the human cytomegalovirus (HCMV); HFF cells, HCMV-luciferase reporter, 72 h; active compounds read low; activity change, negative = inhibition, % at 57.5 µM; 410,000 compounds, 4.5% hits; AID 1259415, 2018; in the data active means activity change below about -60%; inconclusive means no clear call, values can overlap the other calls; inactive means above about -39%; further: on the % scale 0 is the no-effect control and ±100 the full control effect
#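 Compounds were evaluated in HFFs infected with an HCMV luciferase reporter virus (MOI 1 PFU/cell). Luciferase in lysates collected 72 h post infection served as the replication measure.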
# Pf growth 96h – Primary qHTS for delayed death inhibitors of the malarial parasite plastid, 96 hour incubation | P. falciparum luciferase reporter growth, 96 h | Potency, µM (highest dose often 28.7 µM), without a hit: top-dose activity change, negative = inhibition, usual class: inhibitors | 320,000 compounds, 6.9% hits | AID 504834, 2011; further: potency means the concentration at half of the fitted maximal effect; on the % scale 0 is the no-effect control and ±100 the full control effect
#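 Two parasite generations (96 h, 37 C, 5% CO2) of compound exposure in infected erythrocytes (0.05% parasitemia, 2% hematocrit). Luciferase-reporter P. falciparum; decreased luminescence indicates inhibited growth, aimed at apicoplast-acting delayed death.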
# CHX counter – Cycloheximide Counterscreen for Small Molecule Inhibitors of Shiga Toxin. cell reporter, cycloheximide protein synthesis inhibition counterscreen. max response, %. 300,000 compounds, 12% hits; in the data active means max response mostly above about 13%, no sharp cut-off; inactive means mostly below about 14%; further: read at 38.3 µM for the half of the compounds with a filed dose; 0% is about no effect
# Active calls of the source: *; ? = inconclusive; / = not tested or not shown; [ ] = dose if it differs, or a comment. Only some compounds are listed: those with a hit (about 20% of all), similar ones and a draw of the others. Unless noted, the call rests on the fitted dose curve; in most records, active means well fitted inhibition curve with a large enough effect; inconclusive means small, poorly fitted or top-dose-only effect, or another doubt; inactive means no such curve, though single readings can be large or run the other way.
SMILES,Shiga toxin inh,Pf growth 48h,HCMV antiviral,Pf growth 96h,CHX counter
CN(CC(=O)Nc1ccc(S(=O)(=O)N2CCCC2)cc1)CC(=O)Nc1ccc(F)c(F)c1F,-2.7,10.4µM*,34.2,?,9.2
CO[C@@H]1C[C@H](O[C@H]2[C@@H](C)[C@H](O[C@@H]3O[C@@H](C)C[C@@H](N(C)C)[C@@H]3OC(C)=O)[C@H](C)C[C@]3(CO3)C(=O)[C@H](C)[C@H](OC(C)=O)[C@H](C)[C@H](C)OC(=O)[C@@H]2C)O[C@H](C)[C@@H]1OC(C)=O,/,-9.1%[12.8 µM],/,?,/
Cc1oc(-c2ccccc2F)nc1CS(=O)(=O)CC(=O)N1CCN(c2ccc(Cl)cc2)CC1,/,/,-82.8*,/,/
COc1ccc(CC(=O)Nc2cccc(/C(C)=N/NC(=O)C3(C)CC3(Br)Br)c2)cc1 (centres undefined),14.7,?,27.6,?,7.3
CCOc1ccc(NC(=O)c2cc3c(C)nn(-c4ccccc4)c3s2)cc1,/,/,-65.6*,/,/
C[C@H](CO)N1C[C@H](C)[C@@H](CN(C)C(=O)Cc2ccccc2)OCCCC[C@H](C)Oc2ccc(NC(=O)NC3CCCCC3)cc2C1=O,/,/,12.3,/,/
O=C(Nc1ccc(S(=O)(=O)Nc2ccccc2)cc1)c1ccc(CN2CCOCC2)cc1,-8.2,?,-89.8*,32.1%,5.4
CC(C)OC(=O)CC(=O)CSc1nc2c(cc1C#N)CCCCCC2,17.0,-7.2%,152.8,/,14.7
CC(C)(C)c1ccc(S(=O)(=O)N2CCN(CC(=O)NC(=O)NC3CCCCC3)CC2)cc1,/,-21.1%,-19.1,2.94µM*,/
CCOC(=O)c1c(CN(CC)CC)n(-c2ccccc2)c2ccc(O)cc12,-2.2,8.28µM*,-29.1,?,-6.2
O=C(Nc1nc2ccccc2s1)C1CCN(S(=O)(=O)c2cc([N+](=O)[O-])ccc2Cl)CC1,49.7*,?,0.0,?,20.7*
COc1ccc(/C=N/NC(=O)c2ccn[nH]2)cc1COc1ccc([N+](=O)[O-])c(C)c1,55.1*,?,?,?,34.7*
CNc1nc(-c2ccccn2)nnc1-c1ccccc1,22.2,/,-104.8*,?,4.2
CC(=O)n1nc(-c2cccc(C)c2)nc1SCC(=O)Nc1ccccc1,-5.7,35.3%,-89.0*,31.7%,7.7
CCO[C@H]1OC(C(=O)Nc2ccccc2)=C[C@@H](c2ccc(C(F)(F)F)cc2)[C@@H]1CCCO,-4.5,?,-4.6,?,-2.4
CCOC(=O)c1cnn2c(C)cc(-c3ccc(F)cc3)nc12,53.4,55.1%,13.9,48.0%,33.5*
CC1=NCCc2c1[nH]c1ccccc21,-17.1,-17.8%,17.6,28.0%,-1.3
CCOC(=O)c1sc(NC(=S)NC(=O)C2CC2)cc1C,28.5,?,23.8,?,20.4
Cc1cc(=O)[nH]c2ccc(S(=O)(=O)N3CCOCC3)cc12,-9.0,-3.1%,10.4,?,6.0
Cc1ccc2nc(N3CCN(c4cccc(Cl)c4)CC3)c(-n3nc(C)cc3C)nc2c1,/,/,2.9,/,/
CC(C)COc1cccc(C(=O)Nc2ccc(CN3CCOCC3)cc2)c1,16.3,-27.7%[0.00184 µM],-26.0,8.28µM*,17.1
O=C1c2ccc([N+](=O)[O-])cc2C(=O)N1c1ccc(Cl)cn1,-2.3,11.8%,-10.2,-17.5%,-1.0
CCCCc1nc2sc3c(=O)[nH]cnc3c2c2c1CCCC2,-1.9,73.6%,-22.8,0.0%,-3.4
CCOc1ccc(N(C(=O)c2snc(C(N)=O)c2N)C(C(=O)NCC2CCCO2)c2ccco2)cc1 (centres undefined),-5.3,-19.7%,-36.2,10.1%,-7.4
CC(C)(C)n1nnnc1C(c1ccccc1)N1CCN(c2ccc(C(F)(F)F)cn2)CC1 (centres undefined),/,/,-20.5,/,/
SMILES,Shiga toxin inh,Pf growth 48h,HCMV antiviral,Pf growth 96h,CHX counter
O=C(O)c1cc(=O)c2cc(Cl)ccc2[nH]1,-6.3,/,/,/,9.1
Cc1c(NC(=O)c2cccc3c(Cl)cccc23)cccc1-c1nc2ccccc2o1,/,/,9.7,/,/
O=C(N/N=C/c1cn(-c2ccccc2)nc1-c1ccc(F)cc1)c1ccc(Br)o1,33.2,8.28µM*,-30.9,?,7.1
O=C(O)c1ccc(NC(=O)c2ccccc2NC(=O)c2ccccc2Br)cc1,-3.9,3.3%,-7.9,?,-0.4
COc1ccc(CC(=O)N2CCc3cc(OC)c(OC)cc3C2COc2ccc(F)cc2)cc1 (centres undefined),/,/,10.5,/,/
COCCCNC(=S)N1CCN(c2nc3ccccc3s2)CC1,20.6,-7.0%,5.8,-2.3%,13.7*
COc1ccc(C(=O)NCc2cccnc2)cc1S(=O)(=O)N1CCOCC1,0.5,3.9%,44.1,/,-1.1

# Screening data from PubChem.
